In ChEMBL document CHEMBL1157539, “Thousands of chemical starting points for antimalarial lead identification” (Nature, 2010) one finds Inhibition data, which are given here for 40 molecules.

The test system of one assay is Plasmodium falciparum. Nature of the assay: GSK_TCMDC: Inhibition of Plasmodium falciparum Dd2 in whole red blood cells, using parasite LDH activity as an index of growth. Test compounds present at 2uM. The assay is classed as functional.
For the molecule `NC(=O)c1cc2nc(Nc3ccc(F)cc3)nc(Nc3ccc(S(N)(=O)=O)cc3)c2[nH]1.O=CO`, the Inhibition is recorded as 99%.
For the molecule `Cc1cccc(CNc2nc(C)cc(N[C@@H](CC(C)C)C(=O)NCCOc3ccccc3)n2)c1.O=C(O)C(F)(F)F`, the Inhibition was found to be 35%.
Same read-out and setting: in the case of `Cc1cccc2nc(-c3cccc(-c4cccc(NC(=O)c5cncn5C)c4)c3)[nH]c12` it was 91%; in that of `CC(C)[C@H](NC(=O)c1ccc(O)c(-c2ccc(Cl)c(Cl)c2)c1)C(=O)NCCN1CCCCC1`, 98%.
In the case of `COc1cc(C=CC(=O)N2CCC(CCN3CCC(c4c[nH]c5ccccc45)CC3)CC2)cc(OC)c1`, the Inhibition was found to be 23%.
Molecule `Nc1cccc(CNCc2cccc(-c3ccc(-c4nc5ccccc5[nH]4)s3)c2)c1.O=C(O)C(F)(F)F` showed an Inhibition of 90%.
Turning to `COc1ccc(Nc2ncc3c(-c4cccc(NC(=O)c5ccccc5)c4)c[nH]c3n2)cc1OC`, the Inhibition was 95%.
Turning to `O=[N+]([O-])c1ccccc1/C=N/Nc1ccnc2cc(Cl)ccc12`, the Inhibition is reported as 89%.
The molecule `COc1ccc2c(c1)CC(CNC[C@H](O)c1cccc(Cl)c1)CC2` (stereo not given in full) gave an Inhibition of 73%.
As to `COc1ccc(C=NNc2ccnc3cc(F)c(C)cc23)c2ccccc12`, the Inhibition is recorded as 85%.
`COc1ccc(-c2ccccc2CNC2Cc3ccccc3C2)cc1S(=O)(=O)NCCN1CCCC1.O=C(O)C(F)(F)F` displayed an Inhibition of 47%.
In the case of `Cc1[nH]c2ccccc2c1C1CCN(CCCCNC(=O)c2ccc(-c3ccc(C#N)cc3)cc2)CC1`, the Inhibition was 97%.
The same measure, in the same setting: the result for `CC(C)CSc1cc(C(=O)Nc2cc(Cl)ccc2O)ccn1` reads 34%; that for `CSc1sc(NC(=O)Nc2cccc(C(F)(F)F)c2)cc1C#N`, 46%; that for `O=C(Nc1ccc(-c2ccc(-c3nc4ccccc4[nH]3)s2)cc1)Nc1ccc(Cl)c(Cl)c1`, 99%.
In turn, `O=C(O)C(F)(F)F.c1cc(-c2ccc(CNCc3ccc(-c4csnn4)cc3)cc2)cc(-c2nc3ccccc3[nH]2)c1` displayed an Inhibition of 96%.
With `CC(C)[C@H](NC(=O)c1ccc(O)c(-c2ccc(Cl)c(Cl)c2)c1)C(=O)NCCN1CCOCC1`, the Inhibition amounted to 44%.
Consider `COc1ccc(-c2cccc(NC(=O)c3ccc(C#N)cc3)c2)cc1CN(C)CCN(C)C.O=C(O)C(F)(F)F`, for which the Inhibition was 18%.
As to `CC(C)(C)c1ccc(-c2ccccc2CNC(=O)c2cccc(O)c2)cc1`, the Inhibition is recorded as 88%.
Regarding `O=C(Nc1ccc(F)c(F)c1)c1ccc(CN2CCCN(Cc3cccc(O)c3)CC2)cc1.O=C(O)C(F)(F)F`, the Inhibition turned out to be 57%.
On the same count and under the same terms, in the case of `CNC(=O)NC1=NC(C)(C)N(OCCCOc2cc(Cl)c(Cl)cc2Cl)C(N)=N1` it was 2%; in that of `N=c1c(C(=O)NCc2ccccc2)cc2c(=O)n3ccccc3nc2n1CCc1ccccc1`, 25%; in that of `NCC1CCCN1Cc1ccc(-c2ccc(-c3nc4cc(F)ccc4[nH]3)cc2)cc1.O=C(O)C(F)(F)F` (stereo not given), 100%.
Molecule `CCCNCc1ccc(-c2ccc(CN(C(=O)c3nn(-c4ccccc4)nc3C)C3CCOCC3)cc2)nc1.O=C(O)C(F)(F)F` registered an Inhibition of 0%.
The molecule `Cc1cc(Oc2ccc(-n3ccnc3)cc2)nc(N2CCN(CCCN3CCCC3)CC2)n1.O=C(O)C(F)(F)F` had an Inhibition of 7%.
In the case of `Cc1ccc(N(CCC(=N)N)Cc2ccccc2)cc1.Cl`, the Inhibition is listed as 95%.
Same read-out and setting: the result for `Cl.Cn1cc(Br)c(-c2cccc(Nc3ccnc4cc(-c5nccs5)ccc34)c2)n1` reads 32%.
`CN1CCN(Cc2ccc(-c3ccc4ncnc(Nc5ccc(OCc6ccccc6)cc5)c4c3)o2)CC1` yielded an Inhibition of 90%.
`CCCN(C(=O)c1ccccc1C)c1nnc(-c2cccc(C)c2)s1` registered an Inhibition of 67%.
Consider `O=C(NCCCCN1CCN(c2cccc3c2CCCC3)CC1)c1ccc(NC(=O)c2ccc(Cl)cc2)cc1`, for which the Inhibition stood at 85%.
The molecule `OC1=C2C(=Nc3ccccc3SC2c2cccs2)c2ccccc21` (stereo not given) yielded an Inhibition of 93%.
With `CC(C)(C)CNc1noc(-c2sccc2Br)n1`, the Inhibition is 71%.
`Br.Cc1cccc(OCCCCON2C(=N)N=C(N)NC2(C)C)c1C` displayed an Inhibition of 95%.
In turn, `Cc1cccc(C(=O)NCCCN2CCC(NC(=O)/C=C/c3ccc(Cl)c(Cl)c3)CC2)c1.O=C(O)C(F)(F)F` showed an Inhibition of 23%.
Consider `O=C(NCCCN(Cc1ccc(F)cc1)c1ccccn1)C(c1cc2ccccc2o1)N1CCN(C(c2ccccc2)c2ccccc2)CC1` (stereo not given), for which the Inhibition was determined as 53%.
`CN(CCO)Cc1cccc(-c2ccc(NC(=O)c3cccc(C#N)c3)cc2)c1.O=C(O)C(F)(F)F` registered an Inhibition of 57%.
`Cl.O=C(NCCCCN1CCC(c2ccc3c(c2OC(=O)c2ccc(NC(=O)c4ccc(Cl)cc4)cc2)CCCC3)CC1)c1ccc(NC(=O)c2ccc(Cl)cc2)cc1` had an Inhibition of 99%.
In the case of `COc1ccc2ccccc2c1CCCCN1CCN(CC(c2ccc(F)cc2)N2CCN(C3CCCC3)CC2)CC1.O=C(O)C(F)(F)F` (stereo not given), the Inhibition stood at 51%.
In turn, `COc1ccc(OCCn2cc(C(=O)c3ccco3)c3ccccc32)cc1` gave an Inhibition of 61%.
The molecule `c1ccc2[nH]c(Nc3ccc(Nc4nc5ccccc5[nH]4)cc3)nc2c1` registered an Inhibition of 27%.

The test system of a further assay is HepG2. The assay can be described thus: GSK_TCMDC: Percent inhibition of human HepG2 cell line. Test compounds present at 10uM. The class given is functional.
For `NC(=O)c1cc2nc(Nc3ccc(F)cc3)nc(Nc3ccc(S(N)(=O)=O)cc3)c2[nH]1.O=CO`, the Inhibition worked out at 2%.
With `Cc1cccc(CNc2nc(C)cc(N[C@@H](CC(C)C)C(=O)NCCOc3ccccc3)n2)c1.O=C(O)C(F)(F)F`, the Inhibition is recorded as 15%.
Same read-out and setting: the result for `Cc1cccc2nc(-c3cccc(-c4cccc(NC(=O)c5cncn5C)c4)c3)[nH]c12` reads 0%; that for `CC(C)[C@H](NC(=O)c1ccc(O)c(-c2ccc(Cl)c(Cl)c2)c1)C(=O)NCCN1CCCCC1`, 0%; that for `COc1cc(C=CC(=O)N2CCC(CCN3CCC(c4c[nH]c5ccccc45)CC3)CC2)cc(OC)c1`, 39%.
Molecule `Nc1cccc(CNCc2cccc(-c3ccc(-c4nc5ccccc5[nH]4)s3)c2)c1.O=C(O)C(F)(F)F` showed an Inhibition of 8%.
`COc1ccc(Nc2ncc3c(-c4cccc(NC(=O)c5ccccc5)c4)c[nH]c3n2)cc1OC` returned an Inhibition of 54%.
In the case of `O=[N+]([O-])c1ccccc1/C=N/Nc1ccnc2cc(Cl)ccc12`, the Inhibition was determined as 0%.
The molecule `COc1ccc2c(c1)CC(CNC[C@H](O)c1cccc(Cl)c1)CC2` (stereo not given in full) showed an Inhibition of 1%.
`COc1ccc(C=NNc2ccnc3cc(F)c(C)cc23)c2ccccc12`: the Inhibition is listed as 0%.
With `COc1ccc(-c2ccccc2CNC2Cc3ccccc3C2)cc1S(=O)(=O)NCCN1CCCC1.O=C(O)C(F)(F)F`, the Inhibition was found to be 18%.
With `Cc1[nH]c2ccccc2c1C1CCN(CCCCNC(=O)c2ccc(-c3ccc(C#N)cc3)cc2)CC1`, the Inhibition is 19%.
As for `CC(C)CSc1cc(C(=O)Nc2cc(Cl)ccc2O)ccn1`, the Inhibition was 36%.
In turn, `CSc1sc(NC(=O)Nc2cccc(C(F)(F)F)c2)cc1C#N` showed an Inhibition of 27%.
For `O=C(Nc1ccc(-c2ccc(-c3nc4ccccc4[nH]3)s2)cc1)Nc1ccc(Cl)c(Cl)c1`, the Inhibition worked out at 89%.
The molecule `O=C(O)C(F)(F)F.c1cc(-c2ccc(CNCc3ccc(-c4csnn4)cc3)cc2)cc(-c2nc3ccccc3[nH]2)c1` registered an Inhibition of 60%.
Still for that read-out and setting: the result for `CC(C)[C@H](NC(=O)c1ccc(O)c(-c2ccc(Cl)c(Cl)c2)c1)C(=O)NCCN1CCOCC1` reads 0%; that for `COc1ccc(-c2cccc(NC(=O)c3ccc(C#N)cc3)c2)cc1CN(C)CCN(C)C.O=C(O)C(F)(F)F`, 14%.
Take `CC(C)(C)c1ccc(-c2ccccc2CNC(=O)c2cccc(O)c2)cc1`: the Inhibition came out at 3%.
The molecule `O=C(Nc1ccc(F)c(F)c1)c1ccc(CN2CCCN(Cc3cccc(O)c3)CC2)cc1.O=C(O)C(F)(F)F` showed an Inhibition of 43%.
With `CNC(=O)NC1=NC(C)(C)N(OCCCOc2cc(Cl)c(Cl)cc2Cl)C(N)=N1`, the Inhibition came to 7%.
As to `N=c1c(C(=O)NCc2ccccc2)cc2c(=O)n3ccccc3nc2n1CCc1ccccc1`, the Inhibition is on record as 5%.
On the same count and under the same terms, in the case of `NCC1CCCN1Cc1ccc(-c2ccc(-c3nc4cc(F)ccc4[nH]3)cc2)cc1.O=C(O)C(F)(F)F` (stereo not given) it was 31%.
Regarding `CCCNCc1ccc(-c2ccc(CN(C(=O)c3nn(-c4ccccc4)nc3C)C3CCOCC3)cc2)nc1.O=C(O)C(F)(F)F`, the Inhibition came out at 14%.
On the same count and under the same terms, the result for `Cc1cc(Oc2ccc(-n3ccnc3)cc2)nc(N2CCN(CCCN3CCCC3)CC2)n1.O=C(O)C(F)(F)F` reads 5%.
In the case of `Cc1ccc(N(CCC(=N)N)Cc2ccccc2)cc1.Cl`, the Inhibition was 6%.
In the case of `Cl.Cn1cc(Br)c(-c2cccc(Nc3ccnc4cc(-c5nccs5)ccc34)c2)n1`, the Inhibition came to 37%.
For `CN1CCN(Cc2ccc(-c3ccc4ncnc(Nc5ccc(OCc6ccccc6)cc5)c4c3)o2)CC1`, the Inhibition is reported as 9%.
On the same count and under the same terms, the result for `CCCN(C(=O)c1ccccc1C)c1nnc(-c2cccc(C)c2)s1` reads 8%; that for `O=C(NCCCCN1CCN(c2cccc3c2CCCC3)CC1)c1ccc(NC(=O)c2ccc(Cl)cc2)cc1`, 35%.
`OC1=C2C(=Nc3ccccc3SC2c2cccs2)c2ccccc21` (stereo not given) returned an Inhibition of 8%.
`CC(C)(C)CNc1noc(-c2sccc2Br)n1` returned an Inhibition of 4%.
`Br.Cc1cccc(OCCCCON2C(=N)N=C(N)NC2(C)C)c1C` gave an Inhibition of 65%.
`Cc1cccc(C(=O)NCCCN2CCC(NC(=O)/C=C/c3ccc(Cl)c(Cl)c3)CC2)c1.O=C(O)C(F)(F)F` displayed an Inhibition of 39%.
Same read-out and setting: in the case of `O=C(NCCCN(Cc1ccc(F)cc1)c1ccccn1)C(c1cc2ccccc2o1)N1CCN(C(c2ccccc2)c2ccccc2)CC1` (stereo not given) it was 14%; in that of `CN(CCO)Cc1cccc(-c2ccc(NC(=O)c3cccc(C#N)c3)cc2)c1.O=C(O)C(F)(F)F`, 23%.
For `Cl.O=C(NCCCCN1CCC(c2ccc3c(c2OC(=O)c2ccc(NC(=O)c4ccc(Cl)cc4)cc2)CCCC3)CC1)c1ccc(NC(=O)c2ccc(Cl)cc2)cc1`, the Inhibition stood at 62%.
In the case of `COc1ccc2ccccc2c1CCCCN1CCN(CC(c2ccc(F)cc2)N2CCN(C3CCCC3)CC2)CC1.O=C(O)C(F)(F)F` (stereo not given), the Inhibition amounted to 88%.
Regarding `COc1ccc(OCCn2cc(C(=O)c3ccco3)c3ccccc32)cc1`, the Inhibition is on record as 17%.
`c1ccc2[nH]c(Nc3ccc(Nc4nc5ccccc5[nH]4)cc3)nc2c1` returned an Inhibition of 0%.
